The panel holds about 83,000 compounds, 20% with a hit somewhere; the sample as a whole holds those more often.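 The endpoint reported here, percent growth, reads 100 for growth as untreated, 0 for no net growth and -100 for all cells dead.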 Values without a mark were called inactive. Active and inactive are the calls of the source. Rule for the calls: active = growth percent below 10; inactive = the rest.
What follows are compounds tested on HL-60(TB) leukemia (assay: NCI-60 one-dose screen, 48 h (100 = growth as untreated, 0 = no growth, -100 = all killed)). Conditions: 10 µM unless noted.
`COc1ccccc1Nc1cc(O)c2c(=O)cc(-c3ccccc3)oc2c1` was tested, and the growth was -6.07% (active). Compound `O=C(Nc1ccccc1)Oc1cccc2cccnc12` has a growth of 57.3%. `COc1ccc(NC(=O)c2sc3nc(C)c(C(=O)CCc4cccc(OC)c4)cc3c2N)cc1` was tested, and the growth was 34.6%. `CCCCS(=O)(=O)Oc1ccc(-c2nc(C)c(C(=O)OCC)s2)cc1C=O` was tested, and the growth was 37.7%. `CCCCNCCCN(CCCC)CCCNCCCC` showed a growth of 98.5%. For `Cc1ccc(Cn2c(O)c(N=NC(=O)c3ccc(S(N)(=O)=O)cc3)c3ccccc32)cc1`, the growth was 98.6%. In the case of `CSc1ccc2c(c1)c(CCN)c(C)n2Cc1ccc(Cl)c(Cl)c1`, the growth is reported as -69.9% (active). `O=C1c2c(c(=O)[nH]c3ccccc23)CCN1Cc1ccccc1` gave a growth of 118%. With `O=C(COc1ccc(-c2nc3ccccc3[nH]2)cc1)N=Nc1c(O)[nH]c2ccccc12` the growth was 103%. `COc1ccc2nc(-c3ccc(Cl)cc3)cc(-c3nnc(SCC(=O)Nc4ccc(C(C)=O)cc4)n3-c3ccccc3)c2c1` was tested, and the growth was 99.3%. `CCCC(=O)c1cccs1` showed a growth of 87.9%. `N#Cc1c(-c2ccccc2)c(C#N)c2c(C#N)c(N)nn2c1N` was tested, and the growth was -17.2% (active). Compound `Nc1nnc2cc(F)ccc2n1` has a growth of 107%. `COc1cc(OC)c2sc(-c3ccc(-n4cncc4-c4cc(OC)c(OC)c(OC)c4)cc3)nc2c1` was tested, and the growth was 30.3%. For `C/C(=N/O)c1ccc(NC(=O)Cn2nc(-c3ccc(Cl)cc3)nc2N)cc1`, the growth was 94.7%. For `CSc1nc(O)c(-c2ccccc2)c(=O)[nH]1`, the growth was 89.5%.

Source: PubChem BioAssay (NCI)
